# From PubChem BioAssay AID463173 (ICCB-Longwood Screening Facility, Harvard Medical School, 2010)
# The whole screen tested about 52,000 compounds, of which about 4,300 (8.3%) were called active. The sample as a whole holds a higher share of actives than the screen did. A number with no mark means an inactive call. No stated cut-off is given here; in the data, active means survival mostly below about 52% (no sharp cut-off); inactive means mostly above about 56%.
# Test system: DeltatarO mutant
# Assay: S. aureus survival, RN4220 and DeltatarO strains – OD600, teichoic acid synthesis inhibitors, primary screen (AID 463173)
# Conditions: S. aureus RN4220 wild type/DeltatarO growth, OD600, 18 h, hits give low values, screened at 18.75 µg/mL (by protocol)
row,SMILES,survival
1,CCc1ccc(NC(=O)c2ccc3c(c2)nnn3CC)cc1,-4% (active)
2,CC1=C(C(=O)Nc2ccccc2)C(c2ccc(C)o2)NC(=S)N1 (stereo unspecified),61% (active)
3,COCCCNc1ncnc2c1cnn2-c1ccc(F)cc1,86%
4,CCCNc1ccc(-c2nc(-c3ccco3)no2)cc1[N+](=O)[O-],57% (active)
5,COc1ccc(CNC(=O)C2CCCN(S(=O)(=O)c3ccc4c(ccn4C)c3)C2)c(OC)c1 (stereo unspecified),25% (active)
6,O=C(COc1ccccc1)Nc1nnc(S(=O)(=O)Nc2ccccc2)s1,79%
7,CN(C(=O)CSc1nc2ccc(NC(=O)COc3ccc(Cl)cc3)cc2s1)c1ccccc1,72%
8,CC1=C(C(=O)Nc2ccccc2)C(c2cccnc2)n2nc(SCc3ccccc3Cl)nc2N1 (stereo unspecified),179%
9,COc1ccc(S(=O)(=O)N(C)Cc2nc(-c3cccc(C)c3)no2)cc1,51%
10,COc1ccc(NC(=O)Cn2c(=O)n(CCc3ccccc3)c(=O)c3sc4ccccc4c32)cc1,76%
11,COc1ccc(C(=O)Nc2nccs2)cc1OC,79%
12,O=C(NCc1ccccc1Cl)c1ccc2c(c1)N(Cc1ccccc1)C(=O)c1ccccc1S2,144%
13,CCOC(=O)c1ccccc1NC(=O)CCOc1ccccc1,22% (active)
14,Cc1cccc(C(=O)Nc2nc3c(s2)CCCC3)c1,67%
15,Cc1cccc(N(CC(=O)NCCSCc2ccccc2)S(=O)(=O)c2ccccc2)c1C,57%
16,Oc1ccc(NCc2ccccc2OCc2ccc(Cl)cc2)cc1,91%
17,CC1CCN(c2oc(-c3cccs3)nc2S(=O)(=O)c2ccccc2)CC1,35% (active)
18,CC1=C(C(=O)Nc2ccccc2C)C(c2ccccn2)n2ncnc2N1 (stereo unspecified),94%
19,CCN(CC)CCNc1ncnc2c1cnn2-c1cc(Cl)ccc1C,77%

row,SMILES,survival
1,CN1CC(=O)N(CC(=O)Nc2ccc(Cl)c(C(F)(F)F)c2)c2ccccc2C1=O,85%
2,O=C(Nc1nncs1)C1c2ccccc2Oc2ccccc21,108%
3,O=C(Cn1c(SCCOc2ccccc2Cl)nc2ccccc21)N1CCCCC1,34% (active)
4,COc1ccc(CCNC(=O)Cc2c(C)c3c(cc(C)c4c(C)c(C)oc43)oc2=O)cc1OC,83%
5,COc1ccccc1CNC(=O)C(C)n1ccc2cc(S(=O)(=O)N3CCCC3)ccc21 (stereo unspecified),81%
6,COC(=O)c1sccc1S(=O)(=O)N(CC(=O)Nc1cc(C)cc(C)c1)c1ccc(Cl)cc1,88%
7,CCCCOC(=O)OC1CCS(=O)(=O)C1 (stereo unspecified),66%
8,CCC(CC)C(=O)N1c2ccccc2C(C)(c2ccccc2)CC1(C)C (stereo unspecified),-5% (active)
9,CCC(=O)Nc1ccc2nc(SCc3ccc(C)cc3)sc2c1,84%
10,Cc1cccc(OCC(=O)Nc2ccc(Cl)c(-c3nc4ncccc4o3)c2)c1C,62%
11,CCOc1ccc(CC(=O)NCc2ccc3c(c2)CCN3C(=O)c2ccccc2)cc1OCC,72%
12,Cc1oc(-c2ccccc2F)nc1CSCC(=O)NCCc1ccccc1,94%
13,CCSc1nc(-c2ccccc2F)nc2c1Cc1c(CO)cnc(C)c1O2,52% (active)
14,COC(=O)CSc1nc2c(cc1C#N)CCCC2,106%
15,Cc1ccc(OC(=O)c2ccco2)cc1C,61%
16,COc1ccc(CNC(=O)C(CCSC)NS(=O)(=O)c2ccc3c(c2)oc(=O)n3C)cc1 (stereo unspecified),69%
17,COc1ccc(CNC(=O)CCCn2nc(C)c3c(C)n(-c4ccc(C)cc4)nc3c2=O)cc1OC,74%
18,COc1ccc(C2c3c(-c4ccccc4O)n[nH]c3C(=O)N2Cc2ccco2)cc1 (stereo unspecified),1% (active)
19,CCC(C)NC(=O)c1cn(CC)c2ccc(S(=O)(=O)N3CCc4ccccc4C3)cc2c1=O (stereo unspecified),35% (active)

row,SMILES,survival
1,O=C(Nc1c2c(nn1-c1ccc(Cl)cc1)CS(=O)(=O)C2)c1cccc(Cl)c1,71%
2,CC(=O)c1c(C)n(-c2cccc(C)c2)c2ccc(OC(=O)COc3ccccc3)cc12,70%
3,CCOc1ccc(NC(=O)c2cc(S(=O)(=O)NC3CCCC3)ccc2F)cc1,86%
4,Cc1noc(-c2ccc(N(C)Cc3ccccc3)c([N+](=O)[O-])c2)n1,75%
5,O=C1c2ccccc2C(=O)N1CCCn1nnc(-c2ccc(N3CCOCC3)cc2)n1,74%
6,CCc1ccc(CNC(=O)Cn2nc(C)n3c(cc4cc(C)ccc43)c2=O)cc1,83%
7,COc1ccccc1N1CCN(C(=O)CNS(=O)(=O)c2ccc(Br)s2)CC1,116%
8,Cc1ccc(C)c(NC(=O)CSc2nc(-c3ccccc3Cl)nc3c2Cc2c(CO)cnc(C)c2O3)c1,118%
9,Cc1ccnc(NC(c2cccc(O)c2)c2ccc3ccc(C)nc3c2O)c1 (stereo unspecified),68%
10,CCN(C(=O)c1cc2c(=O)oc3ccc(C)cc3c2s1)c1ccccc1C,63%
11,COCCCNC(=O)c1[nH]c2ccccc2c1Sc1ccc(C)cc1,69%
12,CCN(CC)c1ncnc2c1cnn2-c1cc(Cl)ccc1C,-5% (active)
13,O=C(NCc1ccco1)c1ccc2c(c1)N(Cc1ccccc1F)C(=O)c1ccccc1S2=O (stereo unspecified),90%
14,COc1ccc(NC(=O)Cn2c(=O)n(-c3ccc(C)c(C)c3)c(=O)c3c4c(sc32)CCCCC4)cc1Cl,76%
15,Cc1ccccc1OCCCn1c(CCNC(=O)C2CCCCC2)nc2ccccc21,61%
16,CCNc1nc(NC(C)(C)C)nc(Oc2ccc(=O)n(C)n2)n1,68%
17,COc1ccc(CCNC(c2ccc(F)cc2)c2nnc(-c3ccccc3Cl)o2)cc1OC (stereo unspecified),57%
18,Cc1ccc(CNC(=O)CN2C(=O)COc3ccc(S(=O)(=O)Nc4ccccc4)cc32)cc1,-4% (active)
